Compound activity (PubChem BioAssay)
Shown are actives, neighbours in structure and some others; about 12% of the full set was active somewhere.
JMJD2A Tudor inh: qHTS Assay for Inhibitors of JMJD2A-Tudor Domain; AlphaScreen JMJD2A-Tudor / H3K4me3 peptide binding; Potency, µM (top dose mostly 114 µM), for inactives: top-dose activity change, negative = inhibition, hits mostly inhibitors; hit rate 4.4% among 390,000; further: on the % scale 0 is the no-effect control and ±100 the full control effect; nearly all actives have a fitted effect of over 50% in size
Sfp PPTase inh: qHTS Assay for Inhibitors of Bacillus subtilis Sfp phosphopantetheinyl transferase (PPTase); 4'-phosphopantetheinyl transferase ffp (Bacillus subtilis), Q9F4F7; Biochemical Sfp PPTase activity, qHTS; Potency, µM, without a hit: largest response in the series, negative = inhibition, hits mostly inhibitors; hit rate 3.5% among 310,000; AID 1490, 2009;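 further: the enzyme is Sfp with the accession as filed and its product quenches rhodamine fluorescence; 0% = enzyme reaction without inhibitor and -100% = no enzyme wells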
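Step 1, compound plus 15 nM Sfp-PPTase, 15 min, room temperature. Step 2, add rhodamine-CoA (5 uM) and BHQ-2-YbbR (12.5 uM). Step 3, read 525/598 nm fluorescence at 0 and 30 min.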
HP1b chromo inh: HTS for Inhibitors of HP1-beta Chromodomain Interactions with Methylated Histone Tails; Chromobox protein homolog 1 (Homo sapiens), P83916; AlphaScreen HP1-beta / biotin-H3K9me3 peptide binding; Potency, µM (series often up to 114 µM), without a hit: at the top dose activity change, negative = inhibition, hits mostly inhibitors; hit rate 0.56% among 390,000; further: nearly all actives have a fitted effect of over 70% in size
Target sequence (P83916 whole entry, looked up): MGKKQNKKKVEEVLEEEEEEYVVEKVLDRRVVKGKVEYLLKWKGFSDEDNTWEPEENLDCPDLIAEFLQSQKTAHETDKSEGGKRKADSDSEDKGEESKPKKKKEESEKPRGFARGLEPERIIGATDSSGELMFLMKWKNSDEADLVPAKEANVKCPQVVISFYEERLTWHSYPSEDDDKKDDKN
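AlphaScreen: HP1-beta (50 nM) preformed 30 min with biotin-H3(1-18)K9me3 peptide (50 nM) in PBS pH 7.4, 0.01% Tween-20. Compound added for 30 min at RT, then streptavidin donor/nickel chelate acceptor beads (10 ug/mL) for 30 min.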
G9a block: qHTS Assay for Inhibitors of Histone Lysine Methyltransferase G9a | Histone-lysine N-methyltransferase EHMT2 (Homo sapiens), Q96KQ7 | G9a H3K9 monomethylation, AlphaScreen, 2 h | Potency, µM (highest dose often 102 µM), without a hit: at the top dose activity, negative = inhibition, most hits filed as inhibitors | hit rate 8.8% among 350,000; further: on the % scale 0 is the no-effect control and ±100 the full control effect; nearly all actives have a fitted effect of over 75% in size
Target sequence (Q96KQ7 913-1193 limits assumed): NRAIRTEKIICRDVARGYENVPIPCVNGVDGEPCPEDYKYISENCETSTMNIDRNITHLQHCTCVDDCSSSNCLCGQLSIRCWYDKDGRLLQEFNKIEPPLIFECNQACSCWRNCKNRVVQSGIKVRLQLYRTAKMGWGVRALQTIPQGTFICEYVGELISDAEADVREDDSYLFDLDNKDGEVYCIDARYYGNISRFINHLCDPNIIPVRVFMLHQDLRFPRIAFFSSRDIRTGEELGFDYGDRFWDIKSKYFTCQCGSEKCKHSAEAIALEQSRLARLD
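Using a bead-based AlphaScreen, monomethylated H3K9 product from 2 h room-temperature reactions (G9a 20 nM, peptide 500 nM, SAM 20 uM) was detected with 0.5 ug/mL rabbit anti-H3K9me1 antibody.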
BAZ2B inh: qHTS Assay for Inhibitors of BAZ2B; Bromodomain adjacent to zinc finger domain protein 2B (Homo sapiens), Q9UIF8; Potency, µM (titrated, usually from 114 µM), for the others: top-dose activity change, negative = inhibition, most hits filed as inhibitors; hit rate 4.4% among 360,000; AlphaScreen BAZ2B-H3K14Ac peptide displacement; AID 504333, 2011; further: on the % scale 0 is the no-effect control and ±100 the full control effect; nearly all actives have a fitted effect of over 60% in size
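AlphaScreen luminescence quantifies BAZ2B engagement of H3K14Ac peptide; the protein and biotinylated peptide are both at 50 nM final, buffer PBS pH 7.4 with 0.01% Tween-20, all steps at room temperature.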
Starred values were filed as active, the others as inactive; [ ] = remark or other dose. The call rests on the fitted dose curve; in most records, active means well fitted curve in the direction sought with a large enough effect; inconclusive means small, poorly fitted or top-dose-only effect, or another doubt; inactive means no such curve, though single readings can be large; an effect the other way counts as inactive or inconclusive. Potency means the concentration at half of the fitted maximal effect.

For O=C(OCC(=O)c1ccc(Cl)s1)c1ccccn1 the results were JMJD2A Tudor inh 31.6µM*, Sfp PPTase inh -5.6%, HP1b chromo inh 16.7%, G9a block -10.3%[59 µM] and BAZ2B inh 56.2µM*.
Screening Cc1cc(C)c2c(c1)-c1c(ssc1=S)C(C)(C)N2C(=O)CSc1nncn1C returned JMJD2A Tudor inh inconclusive, Sfp PPTase inh 50.1µM*, HP1b chromo inh inconclusive, G9a block 5.01µM* and BAZ2B inh 50.1µM*.
Nc1nonc1NC(=O)NN=C1CCCCC1 was read as JMJD2A Tudor inh inconclusive, Sfp PPTase inh 35.5µM*, HP1b chromo inh 43.5%, G9a block -0.2% and BAZ2B inh -5.8%.
For COc1ccc(/C=C/C(=O)Nc2ccc(-n3nncc3-c3ccccc3)cc2)cc1OC the results were JMJD2A Tudor inh -17.6%, Sfp PPTase inh -3.3%, HP1b chromo inh -13.5%, G9a block 44.7µM* and BAZ2B inh 1.8%.
Screening O=C(N/N=C/c1cccc(O)c1)c1cc(C2CC2)nc2ccccc12 returned JMJD2A Tudor inh -10.0%, Sfp PPTase inh 21.0%, HP1b chromo inh 31.7%, G9a block 7.4% and BAZ2B inh -15.3%.
Cc1c(NC(=O)c2ccco2)c(=O)n(-c2ccccc2)n1C was read as JMJD2A Tudor inh -7.8%, Sfp PPTase inh 8.3%, HP1b chromo inh 35.3%, G9a block 7.9% and BAZ2B inh 10.9%.
For CC(=O)NC(Cc1c[nH]c2ccccc12)C(=O)NCCc1ccccn1 (centres undefined) the results were JMJD2A Tudor inh -10.6%, Sfp PPTase inh 6.3%, HP1b chromo inh 1.4%, G9a block 5.4% and BAZ2B inh -16.1%.
`CCOc1cc(CNCc2cccs2)cc(Br)c1OCC` gave JMJD2A Tudor inh 45.7%, Sfp PPTase inh 3.1%, HP1b chromo inh 97.5%, G9a block 41.5% and BAZ2B inh 18.4%[57.1 µM].
Nc1cc2c(cc1[N+](=O)[O-])OCO2 was read as JMJD2A Tudor inh inconclusive, Sfp PPTase inh 2.4%, HP1b chromo inh -11.8%, G9a block 50.1µM* and BAZ2B inh 56.2µM*.
Screening C=CCn1c(O)c(N=NC(=O)OCC)c2ccccc21 returned JMJD2A Tudor inh -17.6%, Sfp PPTase inh 1.6%, HP1b chromo inh 17.5%, G9a block 11.6%[59 µM] and BAZ2B inh -27.4%.
Screening COc1ccc(C)c2sc(NNC(=O)COc3ccccc3)nc12 returned Sfp PPTase inh 56.2µM*, G9a block inconclusive and BAZ2B inh -9.6%.
`CCNC(=O)Nc1ccc(-n2nc(C)c(C(=O)OCC)c2C)nc1` gave JMJD2A Tudor inh 20µM*, Sfp PPTase inh 7.6%, HP1b chromo inh 0.2%, G9a block -0.9% and BAZ2B inh -21.0%.
`O=C(CSc1cccc[n+]1[O-])N1CCc2ccccc21` gave JMJD2A Tudor inh -2.0%, Sfp PPTase inh 10.5%, HP1b chromo inh 32.2%, G9a block 56.2µM* and BAZ2B inh 0.4%.
Screening CCCn1c2ccc(F)cc2c2nnc(NN)nc21 returned JMJD2A Tudor inh -29.0%, Sfp PPTase inh -18.9%, HP1b chromo inh 16.1%, G9a block 50.1µM* and BAZ2B inh -27.7%.
For C=C(C)CSc1nnc([C@@H]2CCCN2)o1 the results were JMJD2A Tudor inh 50.1µM*, Sfp PPTase inh inconclusive, HP1b chromo inh 47.9%, G9a block inconclusive and BAZ2B inh 50.1µM*.
`CCOC(=O)c1c(-c2cccs2)csc1NC(=O)c1ccco1` gave JMJD2A Tudor inh -2.1%, Sfp PPTase inh 9.8%, HP1b chromo inh 27.7%, G9a block -16.8%[59 µM] and BAZ2B inh 0.2%.
